± gives the standard deviation of the averaged measurements.
Legend:
Test in all cases: promoter activity interaction Z-score (Lux/OD deviation from empty-vector control); higher = stronger promoter induction by the compound
[1] = system: E. coli BW25113 acrABp lux reporter
Outline: (§1)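 E. coli BW25113 (wild type or marA, soxS or rob deletion) carrying low-copy luxCDABE promoter reporters grew in 40 µl LB Lennox in 384-well plates at 37°C. Each compound was tested at four 1:2 dilutions in biological duplicates. OD600 and luminescence were read every 30 min for 12 h. Areas were taken over 0–8 h (wild type) or 1–9 h (mutants), and wells below 10% of median growth area were removed. The score is the Z-transformed residual of growth-normalised luminescence fitted against the empty-vector control.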

[2] = system: E. coli BW25113 micFp lux reporter
Outline: as §1

[3] = system: E. coli BW25113 ompFp lux reporter
Outline: as §1

[4] = system: E. coli BW25113 robp lux reporter
Outline: as §1

[5] = system: E. coli BW25113 soxSp lux reporter
Outline: as §1

[6] = system: E. coli BW25113 tolCp lux reporter
Outline: as §1

[7] = system: E. coli BW25113 marRABp lux reporter
Outline: as §1

[8] = 0.0045 µg/ml, genetic background: wild type
[9] = 0.0045 µg/ml, genetic background: ΔmarA
[10] = 0.0045 µg/ml, genetic background: Δrob
[11] = 0.0045 µg/ml, genetic background: ΔsoxS
[12] = 0.009 µg/ml, genetic background: wild type
[13] = 0.009 µg/ml, genetic background: ΔmarA
[14] = 0.009 µg/ml, genetic background: Δrob
[15] = 0.009 µg/ml, genetic background: ΔsoxS
[16] = 0.12 µg/ml, genetic background: wild type
[17] = 0.12 µg/ml, genetic background: ΔmarA
[18] = 0.12 µg/ml, genetic background: Δrob
[19] = 0.12 µg/ml, genetic background: ΔsoxS
[20] = 0.24 µg/ml, genetic background: wild type
[21] = 0.24 µg/ml, genetic background: ΔmarA
[22] = 0.24 µg/ml, genetic background: Δrob
[23] = 0.24 µg/ml, genetic background: ΔsoxS
[24] = 0.48 µg/ml, genetic background: wild type
[25] = 0.48 µg/ml, genetic background: ΔmarA
[26] = 0.48 µg/ml, genetic background: Δrob
[27] = 0.48 µg/ml, genetic background: ΔsoxS
[28] = 1 µg/ml, genetic background: wild type
[29] = 1 µg/ml, genetic background: ΔmarA
[30] = 1 µg/ml, genetic background: ΔsoxS

C[C@H]1COc2c(N3CCN(C)CC3)c(F)cc3c(=O)c(C(=O)O)cn1c23 [Levofloxacin]
promoter activity interaction Z-score [1, 8]: 0.161 ± 0.16 | promoter activity interaction Z-score [1, 9]: 1.19 ± 0.57 | promoter activity interaction Z-score [1, 10]: 0.765 ± 0.3 | promoter activity interaction Z-score [1, 11]: 0.13 ± 0.43 | promoter activity interaction Z-score [1, 12]: 1.49 ± 0.47 | promoter activity interaction Z-score [1, 13]: 3.65 ± 2.5 | promoter activity interaction Z-score [1, 14]: 3 | promoter activity interaction Z-score [1, 15]: 0.933 ± 0.088 | promoter activity interaction Z-score [2, 8]: -0.267 ± 0.3 | promoter activity interaction Z-score [2, 9]: 0.407 ± 0.14 | promoter activity interaction Z-score [2, 10]: 0.249 ± 0.18 | promoter activity interaction Z-score [2, 11]: 0.076 ± 0.062 | promoter activity interaction Z-score [2, 12]: 0.268 ± 0.26 | promoter activity interaction Z-score [2, 13]: 0.154 ± 0.1 | promoter activity interaction Z-score [2, 14]: -0.048 | promoter activity interaction Z-score [2, 15]: 0.58 ± 0.097 | promoter activity interaction Z-score [3, 8]: 0.0942 ± 0.084 | promoter activity interaction Z-score [3, 9]: 0.337 ± 0.47 | promoter activity interaction Z-score [3, 10]: 0.283 ± 0.32 | promoter activity interaction Z-score [3, 11]: 0.00971 ± 0.41 | promoter activity interaction Z-score [3, 12]: 0.729 ± 0.33 | promoter activity interaction Z-score [3, 13]: 1.02 ± 1.5 | promoter activity interaction Z-score [3, 15]: 2.15 ± 2.1 | promoter activity interaction Z-score [4, 8]: 0.859 ± 0.36 | promoter activity interaction Z-score [4, 9]: 0.95 ± 0.41 | promoter activity interaction Z-score [4, 10]: -0.178 ± 0.062 | promoter activity interaction Z-score [4, 11]: 0.248 ± 0.29 | promoter activity interaction Z-score [4, 12]: -0.182 ± 0.079 | promoter activity interaction Z-score [4, 13]: 0.841 ± 0.84 | promoter activity interaction Z-score [4, 14]: 0.348 | promoter activity interaction Z-score [4, 15]: -0.154 ± 1.2 | promoter activity interaction Z-score [5, 8]: -0.114 ± 0.024 | promoter activity interaction Z-score [5, 9]: 0.133 ± 0.013 | promoter activity interaction Z-score [5, 10]: -0.071 ± 0.15 | promoter activity interaction Z-score [5, 11]: 0.197 ± 0.43 | promoter activity interaction Z-score [5, 12]: 0.185 ± 0.047 | promoter activity interaction Z-score [5, 13]: 0.0863 ± 0.079 | promoter activity interaction Z-score [5, 14]: -0.0469 ± 0.15 | promoter activity interaction Z-score [5, 15]: 2.32 ± 0.6 | promoter activity interaction Z-score [6, 8]: -0.228 ± 1.2 | promoter activity interaction Z-score [6, 9]: 0.741 ± 0.18 | promoter activity interaction Z-score [6, 10]: -0.128 ± 1 | promoter activity interaction Z-score [6, 11]: -0.647 ± 0.99 | promoter activity interaction Z-score [6, 12]: 0.287 ± 1 | promoter activity interaction Z-score [6, 13]: 0.606 | promoter activity interaction Z-score [6, 14]: -0.887 | promoter activity interaction Z-score [6, 15]: 2.55 ± 1.9

O=C(N[C@H](CO)[C@H](O)c1ccc([N+](=O)[O-])cc1)C(Cl)Cl [Chloramphenicol]
promoter activity interaction Z-score [1, 16]: 0.22 ± 0.098 | promoter activity interaction Z-score [1, 17]: -0.0897 ± 1 | promoter activity interaction Z-score [1, 18]: 0.368 ± 0.066 | promoter activity interaction Z-score [1, 19]: 0.272 ± 0.11 | promoter activity interaction Z-score [1, 20]: 0.636 ± 0.41 | promoter activity interaction Z-score [1, 21]: -0.23 ± 0.65 | promoter activity interaction Z-score [1, 22]: 0.312 ± 0.071 | promoter activity interaction Z-score [1, 23]: 0.433 ± 0.24 | promoter activity interaction Z-score [1, 24]: 1.1 ± 0.056 | promoter activity interaction Z-score [1, 25]: -0.541 ± 0.59 | promoter activity interaction Z-score [1, 26]: 0.7917 ± 0.0062 | promoter activity interaction Z-score [1, 27]: 1.11 ± 0.52 | promoter activity interaction Z-score [1, 28]: 1.46 ± 0.021 | promoter activity interaction Z-score [1, 29]: -1.09 ± 0.82 | promoter activity interaction Z-score [1, 30]: 0.0905 | promoter activity interaction Z-score [7, 16]: 0.131 ± 0.36 | promoter activity interaction Z-score [7, 17]: 0.172 ± 0.061 | promoter activity interaction Z-score [7, 18]: 0.31 ± 0.053 | promoter activity interaction Z-score [7, 19]: 0.215 ± 0.0078 | promoter activity interaction Z-score [7, 20]: 0.735 ± 0.19 | promoter activity interaction Z-score [7, 21]: 0.695 ± 0.4 | promoter activity interaction Z-score [7, 22]: 0.342 ± 0.21 | promoter activity interaction Z-score [7, 23]: 0.497 ± 0.14 | promoter activity interaction Z-score [7, 24]: 1.43 ± 0.31 | promoter activity interaction Z-score [7, 25]: 1.26 ± 0.45 | promoter activity interaction Z-score [7, 26]: 0.873 ± 0.55 | promoter activity interaction Z-score [7, 27]: 1.19 ± 0.34 | promoter activity interaction Z-score [7, 28]: 0.553 ± 0.19 | promoter activity interaction Z-score [7, 29]: -0.609 ± 0.26 | promoter activity interaction Z-score [7, 30]: 1.31 ± 0.5 | promoter activity interaction Z-score [2, 16]: -0.122 ± 0.054 | promoter activity interaction Z-score [2, 17]: -0.0498 ± 0.071 | promoter activity interaction Z-score [2, 18]: -0.238 ± 0.013 | promoter activity interaction Z-score [2, 19]: 0.0558 ± 0.064 | promoter activity interaction Z-score [2, 20]: 0.0837 ± 0.14 | promoter activity interaction Z-score [2, 21]: -0.057 ± 0.033 | promoter activity interaction Z-score [2, 22]: -0.128 ± 0.036 | promoter activity interaction Z-score [2, 23]: -0.0814 ± 0.0056 | promoter activity interaction Z-score [2, 24]: -0.548 ± 0.11 | promoter activity interaction Z-score [2, 25]: -0.166 ± 0.013 | promoter activity interaction Z-score [2, 26]: 0.103 ± 0.18 | promoter activity interaction Z-score [2, 27]: 0.183 ± 0.15 | promoter activity interaction Z-score [2, 28]: -1.17 ± 0.016 | promoter activity interaction Z-score [2, 29]: -0.119 ± 0.29 | promoter activity interaction Z-score [2, 30]: -0.534 | promoter activity interaction Z-score [3, 16]: 0.809 ± 0.57 | promoter activity interaction Z-score [3, 17]: 0.473 ± 0.32 | promoter activity interaction Z-score [3, 18]: 0.576 ± 0.47 | promoter activity interaction Z-score [3, 19]: 1.1 ± 0.088 | promoter activity interaction Z-score [3, 20]: 1.81 ± 0.86 | promoter activity interaction Z-score [3, 21]: 1.78 ± 0.49 | promoter activity interaction Z-score [3, 22]: 1.2 ± 0.46 | promoter activity interaction Z-score [3, 23]: 1.55 ± 0.91 | promoter activity interaction Z-score [3, 24]: 0.1844 ± 0.0012 | promoter activity interaction Z-score [3, 25]: 1.34 ± 0.83 | promoter activity interaction Z-score [3, 26]: 0.797 ± 0.094 | promoter activity interaction Z-score [3, 27]: 1.6 ± 0.38 | promoter activity interaction Z-score [3, 28]: -1.42 ± 0.36 | promoter activity interaction Z-score [3, 29]: -1.37 ± 0.11 | promoter activity interaction Z-score [3, 30]: -0.525 | promoter activity interaction Z-score [4, 16]: -0.00573 ± 0.3 | promoter activity interaction Z-score [4, 17]: -0.626 ± 0.41 | promoter activity interaction Z-score [4, 18]: -0.328 ± 0.36 | promoter activity interaction Z-score [4, 19]: 0.732 ± 0.14 | promoter activity interaction Z-score [4, 20]: -0.692 ± 0.34 | promoter activity interaction Z-score [4, 21]: -0.0133 ± 0.15 | promoter activity interaction Z-score [4, 22]: -0.61 ± 0.2 | promoter activity interaction Z-score [4, 23]: -0.218 ± 0.31 | promoter activity interaction Z-score [4, 24]: -1.41 ± 0.4 | promoter activity interaction Z-score [4, 25]: -0.957 ± 0.41 | promoter activity interaction Z-score [4, 26]: -1.44 ± 0.12 | promoter activity interaction Z-score [4, 27]: -1.17 ± 0.88 | promoter activity interaction Z-score [4, 28]: -2.19 ± 0.21 | promoter activity interaction Z-score [4, 29]: -1.15 ± 0.94 | promoter activity interaction Z-score [5, 16]: -0.0492 ± 0.039 | promoter activity interaction Z-score [5, 17]: 0.159 ± 0.13 | promoter activity interaction Z-score [5, 18]: 0.217 ± 0.045 | promoter activity interaction Z-score [5, 19]: 0.238 ± 0.14 | promoter activity interaction Z-score [5, 20]: 0.299 ± 0.018 | promoter activity interaction Z-score [5, 21]: 0.529 ± 0.11 | promoter activity interaction Z-score [5, 22]: 0.189 ± 0.096 | promoter activity interaction Z-score [5, 23]: 0.422 ± 0.29 | promoter activity interaction Z-score [5, 24]: 0.645 ± 0.3 | promoter activity interaction Z-score [5, 25]: 0.914 ± 0.026 | promoter activity interaction Z-score [5, 26]: 0.721 ± 0.017 | promoter activity interaction Z-score [5, 27]: 1.45 ± 1.5 | promoter activity interaction Z-score [5, 28]: 1.67 ± 0.091 | promoter activity interaction Z-score [5, 29]: 2.38 ± 0.034 | promoter activity interaction Z-score [5, 30]: 1.71 ± 1.7 | promoter activity interaction Z-score [6, 16]: 0.142 ± 1.1 | promoter activity interaction Z-score [6, 17]: -0.0323 ± 0.44 | promoter activity interaction Z-score [6, 18]: 0.149 ± 0.77 | promoter activity interaction Z-score [6, 19]: -0.831 ± 0.55 | promoter activity interaction Z-score [6, 20]: 0.339 ± 0.15 | promoter activity interaction Z-score [6, 21]: 0.367 ± 0.84 | promoter activity interaction Z-score [6, 22]: -0.202 ± 1.4 | promoter activity interaction Z-score [6, 23]: 0.0632 ± 1 | promoter activity interaction Z-score [6, 24]: 0.356 ± 1.2 | promoter activity interaction Z-score [6, 25]: 0.168 ± 0.82 | promoter activity interaction Z-score [6, 26]: -0.0545 ± 0.19 | promoter activity interaction Z-score [6, 27]: 2.03 ± 0.53 | promoter activity interaction Z-score [6, 28]: -0.0529 ± 0.35 | promoter activity interaction Z-score [6, 29]: -0.256 ± 0.82 | promoter activity interaction Z-score [6, 30]: 1.66 ± 0.93

From the supplement of paper PMC12282887
